For 28 compounds, Potency and activity, negative = inhibition results are on record in PubChem BioAssay (NCATS).

Each structure is given as a SMILES string. Values without a mark were called inactive. A call without a number means that no potency is given here. Activity calls are given as the source filed them. Calls follow the shape of the dose curve; as a rule, active = well fitted inhibition curve with a large enough effect; inconclusive = small, poorly fitted or top-dose-only effect; inactive = flat fitted curve, though single readings scatter.

This test deals with Nanoluciferase (engineered Oplophorus gracilirostris luciferase). The experiment in a line: Primary Nanoluciferase (NLuc) qHTS assay for identification of artifact compounds. (AID 1845222). The following applies: NLuc-conditioned medium, Nano-Glo luminescence, 5 min; series mostly up to 54.1 µM. In outline: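 Compounds are pinned into diluted (1:55) conditioned medium of NLuc-expressing S16 cells and held 15 min at room temperature protected from light. Nano-Glo substrate follows, and luminescence is read 5 min later.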
In general terms: qHTS replaces the single test concentration by a dilution series.
Regarding `COc1ccccc1CN[C@H]1CCCN[C@H]1c1ccccc1`, the Potency entry is “inactive”.

As for `C=C1C(O)C(OC(=O)c2ccccc2)C2C(C)(C(=O)O)CCCC2(C)C1CC/C(C)=C\CO` (stereo not drawn), the Potency result was “inactive”.

For `Nc1ccc(-n2nc(C(F)(F)F)cc2C(F)(F)F)cc1`, the Potency entry was “inactive”.

Consider `OC[C@H]1O[C@@H](OCc2ccccc2)[C@H](O[C@@H]2OC[C@@H](O)[C@H](O)[C@H]2O)[C@@H](O)[C@@H]1O`, for which the Potency result is “inactive”.

`COC(=O)c1ccccc1O[C@@H]1O[C@H](CO[C@@H]2OC[C@@H](O)[C@H](O)[C@H]2O)[C@@H](O)[C@H](O)[C@H]1O`: the Potency result was “inactive”.

For the compound `C[C@@H]1O[C@@H](O[C@H]2[C@@H]3C=CO[C@@H](O[C@@H]4O[C@H](CO)[C@@H](O)[C@H](O)[C@H]4O)[C@@H]3[C@@]3(CO)O[C@@H]23)[C@H](O)[C@H](O)[C@H]1OC(=O)/C=C/c1ccc(O)cc1`, the Potency entry was “inactive”.

`C[C@]12CCC[C@](C)(C(=O)O)C1CCC13CC(CO)C(CCC12)C3` (stereo partly drawn): the Potency result was “inactive”.

Regarding `NC1Nc2ccccc2C1(N)CC1NC(=O)C(Cc2ccccc2)NC(=O)C(Cc2ccccc2)NC1=O` (stereo not drawn), the Potency entry is “inactive”.

For `COc1cc(C(CO)C(OC2OC(CO)C(O)C(O)C2O)c2ccc(O)c(OC)c2)ccc1O` (stereo not drawn), the Potency entry was “inactive”.

Consider `CC1C2=CC(=O)OC2(O)CC2C1C(OC(=O)c1ccccc1)C(OC(=O)c1ccccc1)C1(O)C2(C)CCC(O)C1(C)C(=O)O` (stereo not drawn), for which the Potency result was “inactive”.

Turning to `CCC(C)(C)C1CCc2c(sc(NC(=O)c3ccc(Br)cc3)c2C#N)C1` (stereo not drawn), the Potency entry was “inactive”.

For `C/C=C(/C)C(=O)OC1C(OC(C)=O)C23C(O)OC4(CCC5C6(C)CCC(OC7OC(C(=O)O)C(O)C(OC8OC(CO)C(O)C(O)C8OC8OC(C)C(O)C(O)C8OC8OCC(O)C(O)C8O)C7OC7OC(CO)C(O)C(O)C7O)C(C)(C)C6CCC5(C)C4(C)CC2OC(C)=O)C3CC1(C)C` (stereo not drawn), the activity, negative = inhibition was 0.798% [at 11.6 µM].

Turning to `COc1cc(/C=C/C(=O)O[C@H]2[C@@H]3C=CO[C@@H](O[C@@H]4O[C@H](CO)[C@@H](O)[C@H](O)[C@H]4O)[C@@H]3[C@@]3(CO)O[C@@H]23)ccc1O`, the Potency entry was “inactive”.

As to `COC(=O)C1=COC(O[C@@H]2O[C@H](CO)[C@@H](O)[C@H](O)[C@H]2O)[C@@H]2[C@@](C)(O)[C@@H](OC(=O)/C=C/c3ccccc3)C[C@]12O` (stereo partly drawn), the Potency entry was “inactive”.

`CC(=O)OC12CC(C)C(OC(=O)c3ccccc3)C1/C=C(/C)C(OC(=O)c1ccccc1)CC(=O)C(C)(C)/C=C/C(C)C2=O` (stereo not drawn): the Potency result was “inactive”.

Regarding `O=C(/C=C/c1ccc(O)cc1)OC[C@H]1O[C@H](O[C@@]2(CO)O[C@@H](CO)[C@H](O)[C@H]2O)[C@H](O)[C@@H](O)[C@@H]1O`, the Potency result was “inactive”.

Take `C[C@@]1(O)[C@H](O)[C@@H](CO)O[C@H]1n1cnc2c(=O)[nH]c(N)nc21`: the Potency entry was “inactive”.

Consider `CC(=O)OC1CC2C(C)(C)C(=O)C=CC2(C)C2CC(=O)C3=C(CCC3C3=CC(O)OC3=O)C12C` (stereo not drawn), for which the Potency result was “inactive”.

Regarding `CC1(C)CC[C@]2(C(=O)O[C@@H]3O[C@H](CO)[C@@H](O)[C@H](O)[C@H]3O)CC[C@]3(C)C(=CCC4[C@@]5(C)CC[C@H](O[C@@H]6O[C@H](C(=O)O)[C@@H](O[C@@H]7O[C@H](CO)[C@@H](O)[C@H](O)[C@H]7O)[C@H](O)[C@H]6O[C@@H]6O[C@H](CO)[C@@H](O)[C@H](O)[C@H]6O)C(C)(C)C5CC[C@]43C)C2C1` (stereo partly drawn), the activity, negative = inhibition was 0% [at 11.6 µM].

Regarding `CC(=O)/C=C/C1(O)C(C)=CC(=O)CC1(C)C` (stereo not drawn), the Potency result is “inactive”.

Turning to `O=C(O[C@H]1[C@H](Oc2ccc(O)cc2CO)O[C@H](CO)[C@@H](O)[C@@H]1O)c1ccccc1`, the Potency entry is “inactive”.

As to `CC1CCC2(C(=O)OC3OC(CO)C(O)C(O)C3O)CCC3(C)C(=CCC4C5(C)CCC(O)C(C)(CO)C5CCC43C)C2C1(C)O` (stereo not drawn), the Potency entry is “inactive”.

For `COc1cc(/C=C/C(=O)O[C@@H]2O[C@H](CO)[C@@H](O)[C@H](O)[C@H]2O)ccc1O`, the Potency result is “inactive”.

For `CC(=O)/C=C/[C@H]1[C@](C)(O)[C@@H](O)[C@H](O)C2C(C)(C)CCC[C@@]21C` (stereo partly drawn), the Potency entry was “inactive”.

For the compound `CC(C)NC(=O)c1ccc(C#Cc2ccncc2)cn1`, the Potency entry is “inactive”.

For `CC(=O)OC1(C)CC(O)C2(O)C=COC(OC3OC(CO)C(O)C(O)C3O)C12` (stereo not drawn), the Potency result is “inactive”.

For `CC(C)(O)c1ccc2c(c1)C(=O)C[C@H]1[C@](C)(C(=O)O)CCC[C@]21C`, the Potency entry is “inactive”.

On to `C=CC(C)(O)CC/C=C(\C)C(=O)O[C@@H]1[C@@H](O)[C@H](OC(C)(C=C)CC/C=C(\C)C(=O)O[C@@H]2O[C@H](CO)[C@@H](O)[C@H](O)[C@H]2O)O[C@H](CO)[C@H]1OC(=O)/C(C)=C/CCC(C)(O)C=C` (stereo partly drawn), for which the activity, negative = inhibition is 0.542% [at 11.6 µM].
